Laboratory results reported in PubChem BioAssay (EPA / NIEHS).
Records with an inconclusive call do not appear. Some compounds were tested as several samples or in several runs, with calls that do not always agree. Active and inactive are the calls of the source. The calls were made as follows, unless noted: active = hit-call score of the fitted dose curve at least 0.9, where 1 is the maximum; inconclusive = response in the unintended direction; inactive = score below 0.9.

How the values were obtained:
TIMP1, TIMP1 (gene 7076) = assay: LTEA_HepaRG_TIMP1: Life Technologies and Expression Analysis (LTEA) Assay for TIMP1 using HepaRG (AID 2283534; active = hit-call score of the fitted dose curve at least 0.9, where 1 is the maximum; inactive = score below 0.9); conditions: mRNA level, 48 h; actives raise or lower the signal
Outline: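 Readout is TIMP1 mRNA level measured by qRT-PCR and normalized to three housekeeping genes. Human HepaRG cells were treated for 48 h in duplicate at eight concentrations up to 100 uM (0.5% DMSO); gain or loss fitted against DMSO.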

[1] = read-out: Tumor necrosis factor receptor 1 (TNFRSF1A), TNFRSF1A (gene 7132); assay: LTEA_HepaRG_TNFRSF1A: Life Technologies and Expression Analysis (LTEA) Assay for Tumor necrosis factor receptor 1 (TNFRSF1A) using HepaRG (AID 2283535; active = hit-call score of the fitted dose curve at least 0.9, where 1 is the maximum; inactive = score below 0.9); conditions: mRNA level, 48 h; actives raise or lower the signal
Outline: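 Read-out is TNFRSF1A transcript level by TaqMan qRT-PCR, normalized to three housekeeping genes, scored as gain or loss of signal versus 0.5% DMSO. Human HepaRG cells received test chemicals for 48 h at up to 100 uM (half-log series).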

[2] = read-out: Thyroid Hormone Responsive (THRSP), THRSP (gene 7069); assay: LTEA_HepaRG_THRSP: Life Technologies and Expression Analysis (LTEA) Assay for Thyroid Hormone Responsive (THRSP) using HepaRG (AID 2283536; active = hit-call score of the fitted dose curve at least 0.9, where 1 is the maximum; inactive = score below 0.9); conditions: mRNA level, 48 h; actives raise or lower the signal
Outline: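 Differentiated human HepaRG cells were exposed in duplicate for 48 h in serum-free induction medium to eight concentrations (top 100 uM, half-log steps, 0.5% DMSO). Expression was quantified by TaqMan qRT-PCR, normalized to ACTB, GAPDH and POLR2A, with bidirectional fitting against DMSO.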

[3] = read-out: UDP glucuronosyltransferase (UGT1A1), UGT1A1 (gene 54658); assay: LTEA_HepaRG_UGT1A1: Life Technologies and Expression Analysis (LTEA) Assay for UDP glucuronosyltransferase (UGT1A1) using HepaRG (AID 2283538; active = hit-call score of the fitted dose curve at least 0.9, where 1 is the maximum; inactive = score below 0.9); conditions: mRNA level, 48 h; actives raise or lower the signal
Outline: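 Differentiated human HepaRG cells in serum-free induction medium were exposed in duplicate for 48 h to eight half-log concentrations up to 100 uM in 0.5% DMSO. UGT1A1 mRNA was quantified by TaqMan qRT-PCR, normalized to ACTB, GAPDH and POLR2A, and fitted bidirectionally against DMSO.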

[4] = read-out: X-box binding protein 1 (XBP1), XBP1 (gene 7494); assay: LTEA_HepaRG_XBP1: Life Technologies and Expression Analysis (LTEA) Assay for X-box binding protein 1 (XBP1) using HepaRG (AID 2283540; active = hit-call score of the fitted dose curve at least 0.9, where 1 is the maximum; inactive = score below 0.9); conditions: mRNA level, 48 h; actives raise or lower the signal
Outline: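 Transcript levels of XBP1, measured by qRT-PCR and normalised to three housekeeping genes, were fitted bidirectionally relative to 0.5% DMSO controls. Human HepaRG cells received eight-point half-log dilutions from 100 uM for 48 h.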

[5] = LTEA_HepaRG_LDH_cytotoxicity: Cytotoxicity Assessment in the Life Technologies and Expression Analysis (LTEA) Assay (AID 2283563)
Outline: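 Cells were thawed and plated for 48 h. Medium was then replaced with serum-free induction medium. Chemicals (8 half-log points, maximum 100 uM, 0.5% DMSO) were added in duplicate for 48 h, after which spent medium was assayed for LDH.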

[6] = Tanguay_ZF_120hpf_MORT_legacy: (Legacy) Oregon State University Tanguay Lab 120 Hour Post-fertilization zebrafish Assay for Mortality (AID 2283633)
Outline: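 5D WT zebrafish, chorion removed 4 hpf; 1 embryo/well from 6 hpf; static exposure to 120 hpf, 28C, dark, sealed. Final DMSO 0.64%. Readout: binary mortality, brightfield, 24 + 120 hpf; DMSO as negative control.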

[7] = Tanguay_ZF_120hpf_YSE_legacy: (Legacy) Oregon State University Tanguay Lab 120 Hour Post-fertilization zebrafish Assay for Yolk Sac Edema (AID 2283634)
Outline: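 Dechorionate (pronase, 4 hpf) → place one 6 hpf embryo per well → static compound exposure, sealed and foil-covered, 28C, to 120 hpf → record yolk sac edema as present or absent. Final DMSO 0.64%.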

[8] = Tanguay_ZF_120hpf_AXIS_legacy: (Legacy) Oregon State University Tanguay Lab 120 Hour Post-fertilization zebrafish Assay for Body Axis Malformation (AID 2283635)
Outline: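 Chorion is removed with pronase at 4 hpf, then single 6 hpf embryos are dosed (final DMSO 0.64%) and held statically at 28C in sealed, foil-covered plates. At 120 hpf body axis malformation is recorded as present or absent.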

[9] = Tanguay_ZF_120hpf_EYE_legacy: (Legacy) Oregon State University Tanguay Lab 120 Hour Post-fertilization zebrafish Assay for Eye Malformation (AID 2283636);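 also: binary presence or absence of eye malformation scored by brightfield in 120 hpf larvae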
Outline: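 Dechorionated wild-type Tropical 5D zebrafish embryos were exposed statically from 6 hpf, one per well, to 120 hpf at 28C in sealed, foil-covered plates with 0.64% DMSO. Eye malformation was scored present/absent by brightfield microscopy against DMSO controls.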

[10] = Tanguay_ZF_120hpf_SNOU_legacy: (Legacy) Oregon State University Tanguay Lab 120 Hour Post-fertilization zebrafish Assay for Snout Malformation (AID 2283637)
Outline: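 Tropical 5D wild-type zebrafish embryos, dechorionated with pronase at 4 hpf, were exposed singly from 6 hpf to 120 hpf statically at 28C in 0.64% DMSO. Snout malformation was scored present/absent by brightfield microscopy, fitted against DMSO.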

[11] = Tanguay_ZF_120hpf_JAW_legacy: (Legacy) Oregon State University Tanguay Lab 120 Hour Post-fertilization zebrafish Assay for Jaw Malformation (AID 2283638)
Outline: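 Steps: dechorionate 4 hpf embryos (pronase); plate 1/well at 6 hpf; add test chemical, 0.64% DMSO final; seal, cover, hold at 28C statically to 120 hpf; score jaw defect presence/absence microscopically. Dead embryos not scored.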

[12] = read-out: UDP glucuronosyltransferase (UGT1A6), UGT1A6 (gene 54578); assay: LTEA_HepaRG_UGT1A6: Life Technologies and Expression Analysis (LTEA) Assay for UDP glucuronosyltransferase (UGT1A6) using HepaRG (AID 2283539; active = hit-call score of the fitted dose curve at least 0.9, where 1 is the maximum; inactive = score below 0.9); conditions: mRNA level, 48 h; actives raise or lower the signal
Outline: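 HepaRG, 48 h post-plating switch to serum-free induction medium; chemical 48 h, 100 uM top, half-log x8, duplicate, 0.5% DMSO. Phenobarbital 1mM induction control. UGT1A6 mRNA by TaqMan qRT-PCR; gain/loss fit vs DMSO.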

[13] = target: Cellular tumor antigen p53 (Homo sapiens) (UniProt P04637); assay: TOX21_p53_BLA_p2_ratio: Tox21 HCT-116 p53 Agonism Beta-lactamase Assay, Ratio, Phase 2 (AID 2283592)
Chain of Cellular tumor antigen p53 (Homo sapiens) (P04637 whole entry, looked up): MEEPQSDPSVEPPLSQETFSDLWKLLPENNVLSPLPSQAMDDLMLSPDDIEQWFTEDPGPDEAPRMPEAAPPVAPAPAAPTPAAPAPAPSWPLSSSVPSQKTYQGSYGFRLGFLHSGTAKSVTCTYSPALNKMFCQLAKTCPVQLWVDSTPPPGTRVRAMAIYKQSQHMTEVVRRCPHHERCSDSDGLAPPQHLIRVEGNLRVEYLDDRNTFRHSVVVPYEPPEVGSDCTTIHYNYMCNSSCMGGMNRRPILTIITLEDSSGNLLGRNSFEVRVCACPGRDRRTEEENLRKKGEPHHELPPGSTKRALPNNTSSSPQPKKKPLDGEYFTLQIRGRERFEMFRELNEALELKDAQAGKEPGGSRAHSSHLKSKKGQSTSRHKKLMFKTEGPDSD
Outline: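 HCT116 p53-bla; 4000 cells/well; 5 h pre-incubation; cpd in DMSO, 217-fold dilution; 16 h 37C/5% CO2; CCF4-AM 2 h RT; Ex 405, Em 460/530 ratio; DMSO = baseline; positive fitting direction.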

[14] = TOX21_p53_BLA_p3_viability: Viability Assessment in the Tox21 HCT-116 p53 Agonism Beta-lactamase Assay, Phase 3 (AID 2283593);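 also: cells exposed to compound for 16 h before reading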
Outline: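 HCT-116 cells (4000/well) rested 5 h at 37C, then got DMSO compounds by pin tool (217-fold dilution) for 16 h at 37C, 5% CO2. After the bla read, CellTiter-Glo was added and luminescence read at 30 min, room temperature.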

[15] = target: Cellular tumor antigen p53 (Homo sapiens) (UniProt P04637); assay: TOX21_p53_BLA_p3_ratio: Tox21 HCT-116 p53 Agonism Beta-lactamase Assay, Ratio, Phase 3 (AID 2283596)
Outline: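 HCT116 p53-bla cells (4000/well) given compound in DMSO (217-fold dilution) after 5 h, incubated 16 h at 37C. CCF4-AM substrate 2 h at room temperature; 460/530 nm emission ratio, gain fitted against DMSO.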

[16] = TOX21_p53_BLA_p4_viability: Viability Assessment in the Tox21 HCT-116 p53 Agonism Beta-lactamase Assay, Phase 4 (AID 2283597);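 also: hits lower the luminescence signal meaning cytotoxicity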
Outline: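 Cells plated, 5 h pre-incubation; DMSO compounds pinned (217-fold dilution); 16 h, 37C/5% CO2; CCF4-AM 2 h RT; CellTiter-Glo 30 min RT; luminescence read.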

[17] = target: Cellular tumor antigen p53 (Homo sapiens) (UniProt P04637); assay: TOX21_p53_BLA_p5_ratio: Tox21 HCT-116 p53 Agonism Beta-lactamase Assay, Ratio, Phase 5 (AID 2283599)
Outline: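 HCT-116 cells carrying a p53-inducible beta-lactamase reporter were seeded at 4000 cells/well and dosed after 5 h with compound in DMSO (217-fold dilution). After 16 h at 37C, CCF4-AM substrate was added for 2 h, and the 460/530 nm emission ratio was scored as gain-of-signal versus DMSO.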

[18] = target: Cellular tumor antigen p53 (Homo sapiens) (UniProt P04637); assay: TOX21_p53_BLA_p4_ratio: Tox21 HCT-116 p53 Agonism Beta-lactamase Assay, Ratio, Phase 4 (AID 2283601)
Outline: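 HCT116 cells carrying an inducible beta-lactamase reporter were plated at 4000 cells/well, rested 5 h, then exposed to compounds in DMSO (217-fold dilution) for 16 h at 37C. CCF4-AM substrate was loaded 2 h at room temperature; 460/530 nm emission ratio scored gain-of-signal versus DMSO.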

[19] = ATG_XTT_Cytotoxicity: Cytotoxicity Assessment in the Attagene TRANS-FACTORIAL HepG2 Assay (AID 2283584)
Outline: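 Cells: human HepG2, transiently transfected with MRTU reporter constructs. Exposure 24 h. Readout: XTT, cell number. Baseline/neg ctrl DMSO; loss-of-signal scored.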

Measured: AC50

CCOc1ccc2[nH]cc(C(=O)NCc3ccccc3)c(=O)c2n1
not listed: [12] | [13] | [14] | [15] | [16] | [17] | [18] | [19]
inactive: all other assays above

CCOC(N)=O
active: [15] 88.1 µM
inactive: TIMP1, TIMP1 (gene 7076) | [1] | [2] | [3] | [12] | [4] | [5] | [13] | [14] | [15] | [16] | [17] | [18] | [6] | [7] | [8] | [9] | [10] | [11]

OCc1ccccc1
not listed: [12] | [13] | [14] | [15] | [16] | [17] | [18] | [19]
inactive: all other assays above

CCCOc1ccc(S(=O)(=O)N2CCN(CC)CC2)cc1-c1nc2c(CC)n(Cc3ccccn3)nc2c(=O)[nH]1
active: [2] 50 µM | [3] 4.74 µM
inactive: TIMP1, TIMP1 (gene 7076) | [1] | [4] | [5] | [6] | [7] | [8] | [9] | [10]

CC(=O)c1ccccc1
not listed: [11] | [12] | [19]
inactive: all other assays above

CCCCCCCCN(C)C
not listed: [2] | [7] | [9] | [11] | [13] | [14] | [18]
inactive: all other assays above

CCCCCCCCCC
not listed: [11] | [12] | [14] | [19]
inactive: all other assays above

O=C(O)c1cccc(C(=O)O)c1
not listed: [13] | [14] | [15] | [16] | [17] | [18]
inactive: all other assays above

NC(N)=O
inactive: TIMP1, TIMP1 (gene 7076) | [1] | [2] | [3] | [4] | [5] | [19] | [6] | [7] | [8] | [10]

OC(CCl)CCl
not listed: [11] | [18]
inactive: all other assays above

CCCC(CCC)C(=O)O
not listed: [2] | [11] | [13] | [14] | [15] | [16] | [17] | [18]
inactive: all other assays above

CC(C)C(=O)Nc1ccc([N+](=O)[O-])c(C(F)(F)F)c1
active: TIMP1, TIMP1 (gene 7076) 28.7 µM | [2] 10.9 µM | [3] 90.1 µM | [12] 74.7 µM | [4] 12.2 µM
inactive: [1] | [5] | [19] | [6] | [7] | [8] | [9] | [10]

NC(=O)NN=Cc1ccc([N+](=O)[O-])o1
not listed: [2] | [9]
inactive: all other assays above

CC(C)CC(C)O (centres undefined)
not listed: [11] | [13] | [14] | [15] | [16] | [17] | [18]
inactive: all other assays above

CCCc1ccccc1
not listed: [11] | [15] | [16] | [17] | [18] | [19]
inactive: all other assays above

CNC(C)=O
inactive: TIMP1, TIMP1 (gene 7076) | [1] | [2] | [3] | [4] | [5] | [19] | [6] | [8] | [10] | [11]

C=CN1CCCC1=O
not listed: [2]
inactive: all other assays above
